Assay results taken from the supplement of paper PMC3334620.
In all, about 33,000 sequences were measured (“E-score (-0.5 to 0.5)”: median about -0.035, highest 2% from about 0.35 on). For the sample, the highest values were picked, then their nearest neighbours and some sequences at random.

These sequences were tested against T1, Pdr3 (UniProt P33200) (assay: PBM E-score (8-mer binding enrichment) (E-score (-0.5 to 0.5)); higher = stronger / more preferred TF binding). Conditions: protein concentration: 200 nM; construct: GST-full length.
T1 sequence: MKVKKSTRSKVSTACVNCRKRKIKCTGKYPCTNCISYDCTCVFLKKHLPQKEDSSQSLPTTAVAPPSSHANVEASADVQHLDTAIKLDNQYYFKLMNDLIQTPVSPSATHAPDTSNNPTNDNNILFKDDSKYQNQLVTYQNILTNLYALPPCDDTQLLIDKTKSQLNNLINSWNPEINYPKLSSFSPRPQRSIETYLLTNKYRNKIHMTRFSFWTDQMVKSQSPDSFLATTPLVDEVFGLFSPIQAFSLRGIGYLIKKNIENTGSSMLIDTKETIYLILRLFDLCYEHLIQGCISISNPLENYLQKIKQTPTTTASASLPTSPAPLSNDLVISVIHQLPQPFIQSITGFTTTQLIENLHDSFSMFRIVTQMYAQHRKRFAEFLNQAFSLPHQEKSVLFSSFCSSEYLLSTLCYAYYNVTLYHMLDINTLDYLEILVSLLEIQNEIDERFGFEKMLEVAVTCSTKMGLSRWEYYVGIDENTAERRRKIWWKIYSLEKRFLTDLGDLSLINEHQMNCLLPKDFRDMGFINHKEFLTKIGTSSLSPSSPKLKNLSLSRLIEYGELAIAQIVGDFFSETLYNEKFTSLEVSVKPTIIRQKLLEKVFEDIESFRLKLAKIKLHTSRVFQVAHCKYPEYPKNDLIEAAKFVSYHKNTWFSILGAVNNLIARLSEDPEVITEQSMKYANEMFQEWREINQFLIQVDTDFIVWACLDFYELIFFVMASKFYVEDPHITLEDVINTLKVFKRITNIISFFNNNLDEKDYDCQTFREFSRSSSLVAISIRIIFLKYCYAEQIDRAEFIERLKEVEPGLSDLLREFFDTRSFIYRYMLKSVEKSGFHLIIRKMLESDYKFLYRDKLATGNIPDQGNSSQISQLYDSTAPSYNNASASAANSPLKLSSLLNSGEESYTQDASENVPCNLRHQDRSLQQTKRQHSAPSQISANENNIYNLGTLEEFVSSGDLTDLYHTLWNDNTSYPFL
Method: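 Universal 'all 10-mer' protein binding microarrays (Agilent AMADID 015681) probed with GST-tagged S. cerevisiae TFs (full-length or DBD) made by in vitro transcription/translation (PURExpress), about 100-200 nM. Bound TF was detected with fluorescent anti-GST. Each ungapped 8-mer (which stands for itself and its reverse complement) is scored by the PBM enrichment score (E-score), a modified Wilcoxon-Mann-Whitney statistic from -0.5 to +0.5, computed with the Universal PBM Analysis Suite. Scale: above 0.35 generally sequence-specific binding.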
TGACGGCA was tested, and the “PBM E-score” value was 0.135. ATCACCCG was tested, and the “PBM E-score” value was 0.358. AAATCCGT was tested, and the “PBM E-score” value was 0.246. With GTCCGTAA the “PBM E-score” value was 0.191. With ATGAAGCA the “PBM E-score” value was -0.152. For CTGCGGAA, the “PBM E-score” value was 0.357. GCAGCAAA was tested, and the “PBM E-score” value was -0.103. CGATTGCG was tested, and the “PBM E-score” value was 0.202. With CGATCGGA the “PBM E-score” value was 0.196. In the case of GTCAGAAC, the “PBM E-score” value is reported as -0.132. For CACGGAAG, the “PBM E-score” value was 0.386. For CGGATAAC, the “PBM E-score” value was 0.333. In the case of CGCCACAA, the “PBM E-score” value is reported as -0.0528. For TGGATCCA, the “PBM E-score” value was 0.096. ACACTCCG was tested, and the “PBM E-score” value was 0.204. For CTCTCGAA, the “PBM E-score” value was -0.197. ATGGTCCC was tested, and the “PBM E-score” value was -0.0703. For CGATCCCA, the “PBM E-score” value was 0.067. ACCAGAAA was tested, and the “PBM E-score” value was -0.105. TCACGAAA was tested, and the “PBM E-score” value was 0.0507. For GACCCGGA, the “PBM E-score” value was 0.369. In the case of CGGAGCCC, the “PBM E-score” value is reported as 0.208. In the case of ACTCCGTC, the “PBM E-score” value is reported as 0.206. In the case of GATCCGTA, the “PBM E-score” value is reported as 0.336. With ATCCGCAA the “PBM E-score” value was 0.222. For GTCCCTGA, the “PBM E-score” value was -0.23. CGCGCCCG was tested, and the “PBM E-score” value was 0.23. In the case of AAATTCCA, the “PBM E-score” value is reported as 0.0847. With AAGTTCCT the “PBM E-score” value was 0.0364. With GATTCGGA the “PBM E-score” value was 0.29. CTATGGCC was tested, and the “PBM E-score” value was -0.124. GGAACCGA was tested, and the “PBM E-score” value was 0.406. For AACCGCCA, the “PBM E-score” value was -0.0357. For GACATCTA, the “PBM E-score” value was -0.0109. In the case of TCCGGAAA, the “PBM E-score” value is reported as 0.466. TCCGGCGA was tested, and the “PBM E-score” value was 0.356. For GGGACGGA, the “PBM E-score” value was 0.33. In the case of TCCCGGAA, the “PBM E-score” value is reported as 0.463. For CATCTCCC, the “PBM E-score” value was 0.155. With CCTCCCGA the “PBM E-score” value was 0.103. In the case of GGAGTCAC, the “PBM E-score” value is reported as -0.0786. With GTCCCGGA the “PBM E-score” value was 0.394. In the case of ACCGCGAT, the “PBM E-score” value is reported as 0.177. With AAACCCGC the “PBM E-score” value was 0.258. With ACTCCGTG the “PBM E-score” value was 0.282. CCCCGGGG was tested, and the “PBM E-score” value was 0.412. With ATTCCGAC the “PBM E-score” value was 0.413. In the case of AGCTCGGA, the “PBM E-score” value is reported as 0.316. In the case of AGTCTCGG, the “PBM E-score” value is reported as 0.101. AACGGAAT was tested, and the “PBM E-score” value was 0.468. For TCCACGAA, the “PBM E-score” value was -0.0449. In the case of GGTGCACC, the “PBM E-score” value is reported as -0.0384. For ATCCCAGG, the “PBM E-score” value was 0.113. With ACGGATAA the “PBM E-score” value was 0.375. In the case of AGAACGGA, the “PBM E-score” value is reported as 0.316. CGATCCGA was tested, and the “PBM E-score” value was 0.326. With AGGCGGAG the “PBM E-score” value was 0.174. In the case of ATGCCCTC, the “PBM E-score” value is reported as -0.0557. For GCTGGCAA, the “PBM E-score” value was 0.0154. For GTATCTAA, the “PBM E-score” value was 0.0522. CCGATCCC was tested, and the “PBM E-score” value was 0.175. With TACCGGAA the “PBM E-score” value was 0.44. In the case of GCCATTAC, the “PBM E-score” value is reported as 0.137. In the case of GCACCGGC, the “PBM E-score” value is reported as 0.146. In the case of TAGCCGCA, the “PBM E-score” value is reported as -0.0883. With CGGAACAC the “PBM E-score” value was 0.483. With ATGGTTCA the “PBM E-score” value was 0.0467. In the case of AGCAACCT, the “PBM E-score” value is reported as -0.0661. AACGGAGG was tested, and the “PBM E-score” value was 0.185. With ACTTACCG the “PBM E-score” value was 0.233. ACATTTAT was tested, and the “PBM E-score” value was -0.248. GGCAGAAC was tested, and the “PBM E-score” value was 0.123. For AACAGCTT, the “PBM E-score” value was 0.048. For GACCGGAC, the “PBM E-score” value was 0.28. With AAACATGT the “PBM E-score” value was 0.00604. For CGCGGTAG, the “PBM E-score” value was 0.282. For TCGCGAAA, the “PBM E-score” value was 0.131. AGTCAAAA was tested, and the “PBM E-score” value was -0.104. With GAGTAGCC the “PBM E-score” value was -0.153. CGAATCCA was tested, and the “PBM E-score” value was 0.0811. With AAAGACTA the “PBM E-score” value was -0.113. TAATGATA was tested, and the “PBM E-score” value was 0.132. In the case of AGCCGGAG, the “PBM E-score” value is reported as 0.362. AGCCTCGG was tested, and the “PBM E-score” value was 0.156. With GAGACCGA the “PBM E-score” value was 0.0506. For GTCGGCTA, the “PBM E-score” value was 0.0468. With ATCGCATC the “PBM E-score” value was 0.121.
